Inconclusive results are not listed. Activity calls are given as the source filed them. The calls were made as follows: active = hit-call score of the fitted dose curve at least 0.9, where 1 is the maximum; inconclusive = response in the unintended direction; inactive = score below 0.9.

The record followed here is PubChem BioAssay AID2284382 (EPA ToxCast).

The experiment in a line: CCTE_Mundy_HCI_iCellGABA_NOG_NeuriteLength: CCTE's Neurite Outgrowth Assay in iCellGABA cells for Neurite Length, Mundy Lab. On the procedure:
CCTE_Mundy_HCI_iCellGABA_NOG is a multiplexed, cell-based-readout assay that uses iCell GABANeurons from FUJIFILM Cellular Dynamics, Inc. (FCDI), human GABAergic enriched neurons derived from induced pluripotent stem (iPS) cells, with measurements taken at 50.33 hours after chemical dosing in a microplate: 96-well plate.CCTE_Mundy_HCI_iCellGABA_NOG_NeuriteLength is one of four components of the CCTE_Mundy_HCI_iCellGABA_NOG assay. It measures neurite outgrowth related to neurite length using High Content Imaging of fluorescently labelled markers.Data from the assay component CCTE_Mundy_HCI_iCellGABA_NOG_NeuriteLength was analyzed at the endpoint CCTE_Mundy_HCI_iCellGABA_NOG_NeuriteLength in the positive analysis fitting direction relative to DMSO as the negative control and baseline of activity. Using a type of morphology reporter, loss-of-signal activity can be used to understand developmental effects.
Exposure starts 2 hours post-plating by adding 10 ul of the working solution to 90 ul of media in the wells for a 1/10 dilution. Forty-eight hours after chemical treatment cells are fixed by direct addition of 100 ul of warm (37C) Dulbecco's phosphate buffered saline (DPBS) fixative solution containing 8% paraformaldehyde, 8% sucrose, and 0.1% of 3 mg/ml Hoechst 33342 into each well. Primary antibodies are prepared by dilution in Immunocytochemical Staining Buffer (ISB), 10X Dulbecco's PBS, 0.1% Saponin, 5% Bovine Serum Albumin, 0.5% NaN3 (Sodium Azide) and betaIII-tubulin (rabbit anti-betaIII-tubulin, 1:800) followed by Alexa Fluor-488 secondary (1:500) to label neuronal cell bodies and neurites. A Cellomics ArrayScan VTi HCS Reader is used for automated image acquisition and analysis of neurite outgrowth.
`CCOP(=S)(OCC)Oc1ccc2c(C)c(Cl)c(=O)oc2c1`: the AC50 is 58 µM (active).

Turning to `CCOC(=O)CC(SP(=S)(OC)OC)C(=O)OCC` (stereo unspecified), the AC50 was 78.6 µM (active).

Consider `CCCSP(=O)(OCC)Oc1ccc(Br)cc1Cl` (stereo unspecified), for which the call was inactive.

`CCOP(=O)(SC(C)CC)N1CCSC1=O` (stereo unspecified): the outcome was inactive.

`COP(=O)(OC)O/C(=C\Cl)c1cc(Cl)c(Cl)cc1Cl`: the AC50 was 60.7 µM (active).

For `CCCSP(=O)(OCC)SCCC`, the compound was called inactive.

Consider `CCOC(=O)CC(SP(=O)(OC)OC)C(=O)OCC` (stereo unspecified), for which the outcome was inactive.

On to `CCOP(=S)(OCC)SCSC(C)(C)C`, for which the outcome was inactive.

On to `CCN(CC)c1nc(C)cc(OP(=S)(OC)OC)n1`, for which the AC50 is 78.8 µM (active).

Regarding `CCOP(=S)(Oc1cnc(C(C)(C)C)nc1)OC(C)C` (stereo unspecified), the call was inactive.

As to `COP(=O)(OC)OC(Br)C(Cl)(Cl)Br` (stereo unspecified), the AC50 was 11.6 µM (active).

For `CCOP(=S)(OCC)Oc1nc(Cl)c(Cl)cc1Cl`, the AC50 was 24.3 µM (active).

As for `COP(=S)(OC)SCN1C(=O)c2ccccc2C1=O`, the AC50 was 67.2 µM (active).

Turning to `CNC(=O)CSP(=O)(OC)OC`, the result was inactive.

In the case of `CCCCSP(=O)(SCCCC)SCCCC`, the call was inactive.

`CCOP(=S)(OCC)SCSCC`: the compound was called inactive.

In the case of `COP(=O)(OC)C(O)C(Cl)(Cl)Cl` (stereo unspecified), the AC50 was 50 µM (active).

As to `COP(=O)(OC)O/C(C)=C/C(=O)N(C)C`, the result was inactive.

Take `CCOP(=S)(OCC)OC(Cl)C(Cl)(Cl)Cl` (stereo unspecified): the AC50 is 29.9 µM (active).

Consider `COP(=O)(OC)OC=C(Cl)Cl`, for which the compound was classed as inactive.

On to `CNC(=O)CSP(=S)(OC)OC`, for which the result was inactive.
